According to ChEMBL document CHEMBL4513216, “Probing the Open Global Health Chemical Diversity Library for Multistage-Active Starting Points for Next-Generation Antimalarials” (ACS Infect Dis, 2020):
In all, about 69,000 compounds went through this assay and about 8,600 (12%) showed an effect of 50% or more. The full list was thinned out, with strong results kept by preference.

tested on: Plasmodium berghei; assay: Screen against P. berghei liver stage (PbLuc), transformed with Luciferase, at 10uM; format: functional, HepG2; details: tested at 10 uM

Structure (SMILES) | INHIBITION [%]
O=C1NCC2=Nc3ccccc3NC(c3ccccc3)C12 (stereo unspecified) | 7.92
Cc1nc(CN2C(=O)CC[C@H]3[C@@H]2CCN3C(=O)c2ccsc2)cs1 | 4.55
CO[C@@H]1CCC[C@@H](N(C)C(=O)c2cn3cc(C)ccc3n2)[C@H]1O | -11.125
CSCCC(NC(=O)c1ccc2ccccc2n1)C(=O)NC1CC1 (stereo unspecified) | 43.7
CCCS(=O)(=O)N1CCC(NC(=O)c2ccc(Cl)s2)CC1 | 21
Cc1cnc(-c2nc(C3CCN(Cc4ccccc4C)CC3)no2)cn1 | 19.36
COc1cccc(N2CC3(CCN(Cc4nccn4C)C3)CC2=O)c1 (stereo unspecified) | 40.4
CCOC(=O)CNC(=O)NCc1cccn1Cc1ccccc1F | 56.5
CCc1noc(CN2CCN(C(=O)Cc3ccc(F)cc3)CC2)n1 | 52.4
Cc1cc(N2CCC(N(C)Cc3cccnc3)C2=O)n(C)n1 (stereo unspecified) | 59.3
CCn1c(C)nnc1SCCNc1cc(N2CCOCC2)ncn1 | 14
CCC(=O)N1CCC(Cc2ccccc2-c2ccccc2)(C(N)=O)C1 (stereo unspecified) | 36.4
c1ccc(N2CCC(NCCc3ccc(-n4cccn4)cc3)CC2)nc1 | -15.3
Cc1nc(-c2ccsc2)ccc1C(=O)N(C)CC1CC1 | 27.7
c1nc(N2CCOCC2)sc1-c1cncn1CCCN1CCCCC1 | 8.32
COCCO[C@H]1CCN(C(=O)c2ccsc2)[C@H]1Cc1cnn(C)c1 | -17.9
CC(C)n1nc2c(cc1=O)CN(CCOc1cccc(C#N)c1)CC2 | 23.1
COc1cc(CN2CCCC2)ccc1Oc1ncccc1C(F)(F)F | 80.3
N#Cc1cccc(S(=O)(=O)NC(=O)c2csc(-c3ccco3)n2)c1 | 24.3
O=C(NCc1ccnc(OCC(F)(F)F)c1)NCC1CCCO1 (stereo unspecified) | -20.3
CC(C)C(C(=O)N1CCN(c2nccs2)CC1)n1cncn1 (stereo unspecified) | 5.03
Cc1nn(C)c(C)c1C1CCCN1Cc1ccc(C(N)=O)cc1 (stereo unspecified) | 13.3

Structure (SMILES) | INHIBITION [%]
CCCNC(=O)C1CCN(CC(O)c2ccccc2)CC1 (stereo unspecified) | 30
COc1ncc(NCc2cc(C#N)cs2)cc1C(N)=O | 11.4
CCN1CCOC(CNCc2ccccn2)C1 (stereo unspecified) | 33
CC(C)c1nnc2n1CCN(C(=O)CN(C)Cc1ccccc1)C2 | 12.7
CN(Cc1cccs1)C(=O)CN(C)C1CCc2ccccc21 (stereo unspecified) | 47.4
COCCNc1nc(NCCc2ccccc2)nc2nccnc12 | -14.9
CCc1nc(C2CCCN2Cc2nnc(C3CC3)o2)no1 (stereo unspecified) | -5
O=S(=O)(C1CC1)N1CC[C@H](OCC2CC2)[C@@H]1Cc1cccnc1 | -4.02
Cc1ncncc1C(=O)N1CCCC(n2ccnc2C)C1 (stereo unspecified) | -20.1
CN1C(=O)C2(CCCN(C(=O)c3cccnc3O)C2)c2ccccc21 (stereo unspecified) | 7.25
COc1cccc(S(=O)(=O)NC(=O)CCC2CCCO2)c1 (stereo unspecified) | -9.76
CN(C)CCN1CCC2(CCCN(Cc3cccn3C)C2)C1=O (stereo unspecified) | 33.1
CN(Cc1cccnc1)C[C@@H]1OC[C@H]2CN(Cc3ccco3)CC[C@H]21 | 8.03
CC[C@@H]1N(CC2CC2)CCC[C@]12CCC(=O)N2CCOC | 4.2
Cc1cs/c(=N/C(=O)c2csc(NCC(C)C)n2)[nH]1 | 90.8
COc1ccc(CNc2cc3[nH]c(O)nc3cc2C)cc1 | 29.1
COc1cc(NC(=O)N(C)C(C2CC2)C2CC2)ncn1 | 88.4
Cc1ccc(CN2CCN(Cc3ccc4nonc4c3)CC2=O)cc1 | 5.78
Cn1cc(CN2CCCC3(CCN(c4nncs4)C3)C2)cn1 (stereo unspecified) | 22.4
CO[C@@H]1CCN(C(=O)Cc2ccc(F)cc2)[C@@H]1Cc1cccnc1 | 55.4
CC1c2ncc(Cn3cccn3)n2CCN1S(=O)(=O)C1CC1 (stereo unspecified) | 30.3
CN(Cc1cccnc1)[C@@H]1CN(C(=O)c2ccoc2)[C@@H]2CCCO[C@H]12 | -2.35

Structure (SMILES) | INHIBITION [%]
CNC(=O)CN(C)c1nc(-c2ccncc2)nc2c1CCN(C(C)=O)C2 | 31.8
COc1ncccc1CN1CCc2[nH]nc(C(=O)N3CCCC3C)c2C1 (stereo unspecified) | -12.2
CCNC(=O)N1CCC(Cc2cccc(C(N)=O)c2)C1 (stereo unspecified) | 10.7
O=C(NCCn1cccc1)C1CCC(=O)N(C2CCCC2)C1 (stereo unspecified) | 41.2
CC(C)c1noc(CCCC(=O)NC(C)c2ccccn2)n1 (stereo unspecified) | -30.6
N#Cc1cc(Cn2cnc(C3CCC3)cc2=O)ccc1F | 74.3
CC(=O)N(C)Cc1ncn2c1CN(C(=O)C1CCCO1)CCC2 (stereo unspecified) | -0.453
O=S(=O)(Cc1ccccc1)NCc1ccco1 | 11.5
CC(=O)c1ccc(-n2c(C)cn(CCC#N)c2=O)cc1 | 5.36
Fc1cnc(N2CCN3C[C@H](Oc4cccnc4)C[C@H]3C2)nc1 | 82.2
CC(C)COCCNC1CCN(c2ccccn2)CC1 | 41.4
CCC[C@H]1CN(S(=O)(=O)c2c(C)noc2C)C[C@@H]1N | -28.9
Cc1ccc(CN2CCC(O)(Cn3ccc4ncccc43)CC2)o1 | 28
Cc1nc(C2CCCN(c3ncc(Br)cn3)C2)no1 (stereo unspecified) | 19.8
Cn1ccnc1C(=O)NC[C@H]1OC[C@@H]2CCN(S(C)(=O)=O)C[C@@H]21 | 52.1
Cc1nnnn1CCC(=O)N1CCC2(CCC(=O)N(CC3CC3)C2)CC1 | 8.38
Cc1c(NCc2cccnc2)cccc1C(=O)N1CCC(N(C)C)C1 (stereo unspecified) | 24.4
CCC1CN(Cc2cccc(C(=O)N(C)C)c2)CCN1CCOC (stereo unspecified) | -34
CC(C(=O)NCCOc1ccccc1)n1cncn1 (stereo unspecified) | 2.97
CNc1ncc(CN(C)Cc2cc3n(n2)CCNC3)cn1 | -99.3
CCN(CC)C(=O)CNS(=O)(=O)c1cc(Br)ccc1F | 23
CC(C)(C)c1nc(CN(CCO)Cc2cc(Br)ccc2F)no1 | -38.2

Structure (SMILES) | INHIBITION [%]
CN1CC2(CCCCN2C(=O)c2ccsc2)CC1=O (stereo unspecified) | 35.8
CC(CCCC(C)(C)O)Nc1ccc(-c2nccn2C)nn1 (stereo unspecified) | 60.4
O=C(Cn1cc(-c2ccccc2)ncc1=O)Nc1ccncc1 | 0.547
Cc1cc(C(=O)NC(C)CC(=O)c2ccco2)[nH]n1 (stereo unspecified) | 37.9
Cc1cc(C)cc(CN2CCN(Cc3ccc4nonc4c3)CC2=O)c1 | 37.6
O=C(Nc1ccc(Cl)cc1)c1nn(C2CCS(=O)(=O)C2)c2c1CCCC2 (stereo unspecified) | 26.7
CN(C)c1cc2c(nn1)CCN(C(=O)C1CCCc3ccccc31)C2 (stereo unspecified) | 5.03
CCC(CC)c1nnc(NC(=O)N2CCC(C(N)=O)CC2)s1 | 12.6
COCCN1CCC2(CC1)CC(NC(=O)CC1CC1)c1ccccc1O2 (stereo unspecified) | 56.8
CCc1cc(=O)[nH]c(-c2ccc(NC(C)CN3CCOCC3)nc2)n1 (stereo unspecified) | -33.9
CCCC1CN(CCOC)C(=O)c2cccnc2O1 (stereo unspecified) | 26.8
NC(=O)CSCCC(=O)NCC1CC1 | -0.71
NC(=O)CN1CCCN(C(=O)Cc2ccc(Br)cc2)CC1 | 54.4
Cc1cc(C)c(C#N)c(NCCn2cnnc2C(C)C)n1 | 58.9
CCOc1ccc(Cl)c(C(=O)NCc2ccc(C(=O)NC)cc2)n1 | 14.7
COCc1nc(CN2CC(Cc3ccccc3)CC2=O)no1 (stereo unspecified) | -37.2
CNC(=O)C1CN(C)CCN1c1nc(C)cc(C)n1 (stereo unspecified) | -5.8
Fc1ccc(OCCCNC2=NCCN2)cc1 | 54.4
CC(C)(C)OC(=O)N[C@@H]1C[C@@H](O)CN(C(=O)c2ccc(F)cc2)C[C@H]1O | 6.26
CCc1nc2ccccc2c(=O)n1CC1(O)CCNCC1 | 28
COc1ccc(CN2CCCN(c3cc(C(N)=O)ccn3)CC2)cc1 | -18.7
Cn1ccnc1CN1CCC2(CCCN2c2ncccn2)CC1 | 21.7

Structure (SMILES) | INHIBITION [%]
Cc1ccc(CNC(c2ccccc2)c2nccn2C)cc1 (stereo unspecified) | 33.6
Cc1cnc(N2CCCC3(COCCN(c4ccc(C)nn4)C3)C2)nc1 (stereo unspecified) | 52.6
Cc1cccc(CN2C(=O)C[C@H]3[C@@H]2CCN3Cc2ccc(F)cc2)n1 | -4.82
CO[C@H]1CN(C(=O)OC(C)(C)C)CC1NCc1cc[nH]c1 (stereo partly specified) | 38.7
Fc1cccc(N2CCCC3(CN(Cc4cccnc4)CCO3)C2)c1 (stereo unspecified) | 71.9
CC(=O)NCCn1ccnc1-c1cccc(C(C)N(C)C)c1 (stereo unspecified) | 30.3
CNc1cccc(C2CCCN(C(=O)c3cncs3)C2)n1 (stereo unspecified) | 5.56
CC(C)(Oc1ccc(F)cc1)C(=O)NCc1ccco1 | -0.797
O=C(NC1(c2nc(C3CC3)no2)CCCCC1)c1ccncc1 | -3.19
Cc1nn(C)c(Cl)c1C1CCCN1C(=O)c1ccc2c(c1)COC2 (stereo unspecified) | 7.12
COCCN1C(=O)CCC12CCCN(Cc1ccccc1F)C2 (stereo unspecified) | 44.5
CC(C)c1nnc2n1CCN(Cc1csc(CC(=O)N(C)C)n1)C2 | 52
c1ccc2c(c1)CC(N1CCCC(NCc3ccc4nonc4c3)C1)C2 (stereo unspecified) | 50.1
CN(C)S(=O)(=O)c1ccc(=O)n(CC2CCCCO2)c1 (stereo unspecified) | 4.52
CC(O)CN1CCN(C(=O)c2ccc(CN(C)C)cc2)CC1 (stereo unspecified) | 10
Cc1cc(C)n(C2CCCN(C(=O)c3cc(C4CC4)on3)C2)n1 (stereo unspecified) | 14.4
Cc1nc(NC(=O)N(C)Cc2ccoc2)nn1C | -10.9
CN(C(=O)CCc1ccsc1)S(C)(=O)=O | 37.4
